The values that follow come from PubChem BioAssay (Tox21).

Unmarked numbers belong to inactive results. Results filed as inconclusive are left out. Calls of active or inactive are those of the source. Unless noted, the call rests on the fitted dose curve; in most records, active means well fitted curve in the direction sought with a large enough effect in the repeat runs; inconclusive means weak or mixed curves; inactive means no such curve, though single readings can be large; an effect the other way counts as inactive or inconclusive.

Assay [1] can be described thus: A CellTox Green Cytotoxicity Assay to monitor cytotoxicity in HepG2 cells - 0 hour (AID 1224882). Further: nearly all actives have a fitted effect of over 35% in size. An outline of the steps:
(§1)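 HepG2 cells were seeded together with the CellTox Green dye at 600 cells/well, left 5 h at 37 C/5% CO2, then given compounds in DMSO. Fluorescence from dye bound to dead-cell DNA was read repeatedly over 40 h of treatment at 37 C.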

Assay [2] can be described thus: A CellTox Green Cytotoxicity Assay to monitor cytotoxicity in HepG2 cells - 32 hour (AID 1224883). Further: nearly all actives have a fitted effect of over 50% in size. Summed up: as §1
A short description of assay [3]: A CellTox Green Cytotoxicity Assay to monitor cytotoxicity in HEK293 cells - 8 hour (AID 1224884). Further: nearly all actives have a fitted effect of over 35% in size. Summed up:
(§2)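 HEK293 cells premixed with CellTox Green dye were seeded at 600 cells/well and left 5 h at 37 C/5% CO2 before pin transfer of 23 nL compound in DMSO. Fluorescence from dye bound to dead-cell DNA was read during 40 h treatment.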

A short description of assay [4]: qHTS RealTime-Glo MT Cell Viability Assay in HepG2 cells - 16 hour (AID 1224885). Further: nearly all actives have a fitted effect of over 50% in size. An outline of the steps:
(§3)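 HepG2 cells were seeded at 600 cells/well together with NanoLuc luciferase and a cell-permeant prosubstrate, preincubated 5 h at 37 C/5% CO2, then pin-dosed with compounds in DMSO. Nonlytic luminescence from viable cells was read at each time point.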
In general terms: In qHTS, concentration-response curves come from the screen itself.

Assay [5] is described as follows: qHTS RealTime-Glo MT Cell Viability Assay in HEK293 cells - 24 hour (AID 1224886). Further: nearly all actives have a fitted effect of over 50% in size. Further: potency means the concentration at half of the fitted maximal effect. An outline of the steps: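 HEK293 cells were seeded at 600 cells/well together with NanoLuc luciferase and cell-permeant prosubstrate, preincubated 5 h at 37 C/5% CO2, then given compound in DMSO by pintool. Luminescence from viable-cell prosubstrate reduction was read repeatedly over 40 h.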

Assay [6] is described as follows: qHTS RealTime-Glo MT Cell Viability Assay in HEK293 cells - 8 hour (AID 1224887). Further: nearly all actives have a fitted effect of over 50% in size. Further: potency means the concentration at half of the fitted maximal effect. Summed up:
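HEK293 cells mixed with RealTime-Glo reagents (NanoLuc plus cell-permeant prosubstrate) at 600 cells/well, preincubated 5 h at 37 C/5% CO2, then given 23 nL compound in DMSO. Nonlytic luminescence from viable cells was read at 0, 8, 16, 24, 32 and 40 h.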

Assay [7] is described as follows: A CellTox Green Cytotoxicity Assay to monitor cytotoxicity in HEK293 cells - 16 hour (AID 1224888). Further: nearly all actives have a fitted effect of over 35% in size. Summed up:
as §2

Assay [8] can be described thus: qHTS RealTime-Glo MT Cell Viability Assay in HepG2 cells - 0 hour (AID 1224889). Further: nearly all actives have a fitted effect of over 50% in size. Summed up: as §3
A short description of assay [9]: A CellTox Green Cytotoxicity Assay to monitor cytotoxicity in HepG2 cells - 8 hour (AID 1224890). Further: nearly all actives have a fitted effect of over 45% in size. Summed up: as §1
Assay [10] in a line: qHTS assay to identify small molecule antagonists of the estrogen receptor alpha (ER-alpha) signaling pathway using the BG1 cell line in the presence of 0.1 nM 17-beta-estradiol - cell viability counter screen (AID 1259241). Further: nearly all actives have a fitted effect of over 40% in size. Summed up:
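In this screen, hormone-deprived VM7Luc4E2 cells were seeded at 4,000 per well, dosed with compound and 0.1 nM estradiol final, and incubated 22 hr at 37C and 5% CO2; fluorogenic live-cell protease signal reported viability.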

The nature of assay [11]: qHTS assay to identify small molecule antagonists of the androgen receptor (AR) signaling pathway using the MDA cell line in the presence of 0.5 nM R1881 - cell viability counter screen (AID 1259242). Further: nearly all actives have a fitted effect of over 45% in size. An outline of the steps: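 MDA-kb2 cells (human breast carcinoma, stably carrying MMTV-luciferase reporter) were exposed to compounds with 0.5 nM R1881 (final) for 16 hr at 37C, 0% CO2; viability then read as live-cell protease fluorescence (CellTiter-Fluor, 30 min) in the same wells.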

Assay [12] addresses Estrogen receptor (Homo sapiens) (UniProt P03372). Description: qHTS assay to identify small molecule antagonists of the estrogen receptor alpha (ER-alpha) signaling pathway using the BG1 cell line in the presence of 0.1 nM 17-beta-estradiol (AID 1259244). Further: nearly all actives have a fitted effect of over 50% in size. An outline of the steps: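 VM7Luc4E2 cells (endogenous full-length ER-alpha, stable 4xERE-luciferase) were grown 5 days in phenol red-free medium with charcoal-stripped FBS, then exposed 22 h at 37C to compounds plus 0.1 nM (final) 17beta-estradiol; ONE-Glo luminescence read-out.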

The nature of assay [13]: qHTS assay to identify small molecule HDAC inhibitors (AID 1259364). Further: top concentration of the series differs between compounds; nearly all actives have a fitted effect of over 45% in size. An outline of the steps: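 Wild-type HCT-116 cells were plated overnight, exposed to compounds for 2 h at 37 °C, then given HDAC-Glo class I/II luminogenic reagent for 30 min at room temperature before luminescence was read.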
Assay [14] is described as follows: qHTS assay to identify small molecule HDAC inhibitors - cell viability counter screen (AID 1259365). Summed up:
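Measured quantity is CellTiter-Glo luminescence from wild-type HCT-116 cells after compound incubation of 2hr at 37C, 5% CO2; reagent developed 30min at room temperature.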

Assay [15] is described as follows: qHTS assay to identify small molecule agonists of the sonic hedgehog signaling (Shh) pathway - cell viability counter screen (AID 1259366). Further: nearly all actives have a fitted effect of over 50% in size. Further: potency means the concentration at half of the fitted maximal effect. Summed up: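 In quantitative high-throughput format, 3T3 Gli1-Luc cells were exposed to compounds for 24hr and multiplexed for viability using CellTiter-Fluor, incubated 1hr at 37C before the fluorescence read.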
The nature of assay [16]: qHTS assay to identify small molecule antagonists of the sonic hedgehog signaling (Shh) pathway - cell viability counter screen (AID 1259367). Further: nearly all actives have a fitted effect of over 55% in size. Further: potency means the concentration at half of the fitted maximal effect. Summed up: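 Seed 3T3 Gli1-Luc cells at 2,000 per well; incubate 4 hr; add compound in DMSO, then conditioned medium; incubate at 37C with 5% CO2; add CellTiter-Fluor after 23 hr; read fluorescence 1 hr later.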
Assay [17] in a line: qHTS assay to identify small molecule agonists of the sonic hedgehog signaling (Shh) pathway (AID 1259368; calls by dose curve; further: series mostly up to about 92 µM; nearly all actives have a fitted effect of over 15% in size). Summed up:
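NIH/3T3-derived 3T3Gli1-Luc cells carrying a stably integrated Gli1 response element–firefly luciferase reporter were plated, left 4 hr at 37 C, then given compounds in DMSO for 24 hr. Luminescence was read 30 min after adding luciferase reagent.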

Assay [18] is described as follows: A CellTox Green Cytotoxicity Assay to monitor cytotoxicity in HEK293 cells - 32 hour (AID 1224881). Further: nearly all actives have a fitted effect of over 40% in size. Summed up:
as §2

A short description of assay [19]: qHTS assay to identify small molecule phospholipidosis (PLD) inducers (AID 1259344; active means well fitted curve in the direction sought with a large enough effect; an effect the other way counts as inactive or inconclusive). An outline of the steps: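 Quantitative HTS in HepG2: compound plus LipidTOX Red dye for 24 h, paraformaldehyde fixation with Hoechst 33342, widefield high-content imaging; amiodarone as positive and DMSO as negative control.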
Assay [20] concerns the target Androgen receptor (Homo sapiens) (UniProt P10275). Description: qHTS assay to identify small molecule antagonists of the androgen receptor (AR) signaling pathway using the MDA cell line in the presence of 0.5 nM R1881 (AID 1259243). Further: nearly all actives have a fitted effect of over 50% in size. Summed up: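 MDA-kb2 human breast carcinoma cells carrying an MMTV-luciferase reporter (AR- and GR-responsive) were plated, rested 5 hr at 37C, dosed with compounds, then stimulated with 0.5 nM R1881 (final) for 16 hr; luminescence was read after ONE-Glo.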

Sequence of Estrogen receptor (Homo sapiens) (P03372 whole entry, looked up): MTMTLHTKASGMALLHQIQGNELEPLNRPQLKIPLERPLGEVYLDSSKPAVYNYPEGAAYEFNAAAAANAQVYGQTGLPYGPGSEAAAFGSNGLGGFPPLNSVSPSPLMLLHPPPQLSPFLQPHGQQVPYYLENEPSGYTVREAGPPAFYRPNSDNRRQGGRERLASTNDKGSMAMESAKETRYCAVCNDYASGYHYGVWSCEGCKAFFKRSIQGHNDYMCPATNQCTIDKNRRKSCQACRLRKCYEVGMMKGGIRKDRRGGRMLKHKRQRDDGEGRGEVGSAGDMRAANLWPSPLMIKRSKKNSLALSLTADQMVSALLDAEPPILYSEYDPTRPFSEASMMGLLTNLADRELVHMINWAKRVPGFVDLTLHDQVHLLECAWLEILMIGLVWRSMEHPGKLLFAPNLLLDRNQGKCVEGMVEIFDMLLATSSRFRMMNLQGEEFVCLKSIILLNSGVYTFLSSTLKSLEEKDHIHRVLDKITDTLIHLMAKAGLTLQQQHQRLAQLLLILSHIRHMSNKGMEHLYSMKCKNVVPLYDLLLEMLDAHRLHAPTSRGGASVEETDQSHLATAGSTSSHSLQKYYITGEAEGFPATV
Sequence of Androgen receptor (Homo sapiens) (P10275 whole entry, looked up): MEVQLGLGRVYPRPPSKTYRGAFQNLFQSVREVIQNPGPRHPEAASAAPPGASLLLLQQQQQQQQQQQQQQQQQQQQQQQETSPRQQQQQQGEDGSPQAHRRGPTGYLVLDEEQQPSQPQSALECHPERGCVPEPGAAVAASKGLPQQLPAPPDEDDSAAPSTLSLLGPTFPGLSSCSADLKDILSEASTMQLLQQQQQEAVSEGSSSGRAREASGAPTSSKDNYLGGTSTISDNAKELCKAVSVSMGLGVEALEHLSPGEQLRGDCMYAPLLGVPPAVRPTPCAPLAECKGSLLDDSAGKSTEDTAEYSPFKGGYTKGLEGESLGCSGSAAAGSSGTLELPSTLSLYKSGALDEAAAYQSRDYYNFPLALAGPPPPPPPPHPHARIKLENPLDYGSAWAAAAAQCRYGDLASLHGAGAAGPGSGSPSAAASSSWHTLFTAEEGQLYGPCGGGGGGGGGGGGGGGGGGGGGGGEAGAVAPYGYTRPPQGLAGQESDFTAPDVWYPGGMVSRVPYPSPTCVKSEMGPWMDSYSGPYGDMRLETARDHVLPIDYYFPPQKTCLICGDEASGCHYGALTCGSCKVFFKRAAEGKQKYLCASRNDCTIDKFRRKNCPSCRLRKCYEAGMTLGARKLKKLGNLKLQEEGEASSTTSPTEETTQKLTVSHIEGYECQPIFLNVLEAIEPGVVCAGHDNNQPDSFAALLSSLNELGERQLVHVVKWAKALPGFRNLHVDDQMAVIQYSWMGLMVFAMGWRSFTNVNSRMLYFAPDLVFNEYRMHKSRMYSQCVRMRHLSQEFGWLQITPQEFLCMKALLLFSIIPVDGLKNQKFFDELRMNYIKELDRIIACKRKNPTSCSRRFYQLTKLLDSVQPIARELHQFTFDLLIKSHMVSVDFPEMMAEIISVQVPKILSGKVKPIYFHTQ

Take `CCSC(=O)N(CC)C1CCCCC1`: the compound was called inactive in [1], in assay [10], in assay [11], in [14] and in [17]. Moreover, the Potency entry in assay [2], in [3], in assay [4], in assay [5], in assay [6] and in assay [7] was “inactive” throughout. In addition, the Potency entry in [8], in assay [9], in [12], in assay [13], in assay [15] and in [16] was “inactive” each time.
For `C[C@H]1CCC[C@H](O)CCCCCc2cc(O)cc(O)c2C(=O)O1`, the Potency result in assay [18], in assay [3], in [4], in [7], in assay [8] and in assay [9] was “inactive” each time. Further, the Potency entry in [13] is “inactive”. In addition, the Potency in [5] was 34.9 µM (active); in assay [6], 27.7 µM (active). Moreover, the result in assay [11], in [19], in [14] and in [17] was inactive.
Consider `COP(=S)(OC)Oc1ccc(S(N)(=O)=O)cc1`, for which the Potency entry in assay [18], in [2], in [5], in assay [6], in assay [7] and in [9] was “inactive” in each case. Further, the Potency entry in assay [12], in assay [13], in assay [15] and in assay [16] was “inactive” in each case. The result in [10], in assay [11], in assay [19], in assay [14] and in assay [17] was inactive.
For `Nc1cc(Cl)ccc1O`, the Potency entry in [18], in assay [2], in assay [3], in assay [4], in assay [5] and in [7] was “inactive” in each case. The Potency result in [8], in assay [9], in assay [12] and in assay [13] was “inactive” throughout. The outcome in assay [10], in assay [11], in assay [14] and in [17] was inactive. Also, the Potency in assay [15] is 59.1 µM (active); in assay [16] it was 29.6 µM (active).
Take `CC(C(=O)c1ccccc1)N(C)C` (stereo not given): the Potency result in [18], in assay [2], in assay [5], in assay [6], in assay [7] and in assay [8] was “inactive” in each case. For the same compound, the Potency entry in assay [9], in assay [20], in assay [12], in [13], in [15] and in assay [16] was “inactive” in each case. In addition, the result in assay [10], in [11], in assay [14] and in assay [17] was inactive.
With `Cc1ncsc1CCCl`, the Potency result in [18], in assay [2], in [3], in assay [4], in assay [6] and in assay [8] was “inactive” throughout. For the same compound, the Potency entry in assay [9], in assay [12], in [13], in assay [15] and in [16] was “inactive” throughout. Moreover, the outcome in assay [11], in assay [19], in assay [14] and in [17] was inactive.
For the compound `O=C(Cc1ccccc1)OCc1ccccc1`, the compound was called inactive in assay [1], in assay [10], in [11], in assay [14] and in assay [17]. The Potency entry in [2], in [3], in [4], in assay [5], in [6] and in assay [7] was “inactive” throughout. The Potency result in [8], in assay [9], in assay [12], in assay [15] and in [16] was “inactive” throughout.
`NC1=NC(=O)C(c2ccccc2)O1` (stereo not given): the Potency result in assay [18], in assay [2], in assay [6], in assay [7], in assay [8] and in assay [9] was “inactive” in each case. Further, the Potency entry in assay [13] and in [15] was “inactive” in each case. The outcome in [11], in assay [19], in [14] and in assay [17] was inactive.
